A number with no mark means an inactive call. Records with an inconclusive call do not appear. Where a call stands in place of a potency, no number is given. Activity calls are given as the source filed them. The call rests on the fitted dose curve; in most records, active means well fitted curve in the direction sought with a large enough effect in the repeat runs; inconclusive means weak or mixed curves; inactive means no such curve, though single readings can be large; an effect the other way counts as inactive or inconclusive.
Legend:
[1] = qHTS RealTime-Glo MT Cell Viability Assay in HepG2 cells - 8 hour (AID 1224873); further: nearly all actives have a fitted effect of over 55% in size; further: potency means the concentration at half of the fitted maximal effect
In short: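 HepG2 cells (600/well) mixed with RealTime-Glo MT reagent, settled 5 h at 37 C/5% CO2 before compound addition. Nonlytic NanoLuc luminescence from viable-cell prosubstrate reduction read repeatedly during 40 h treatment at 37 C.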

[2] = qHTS RealTime-Glo MT Cell Viability Assay in HEK293 cells - 40 hour (AID 1224874); conditions: RealTime-Glo luminescence; max response: stronger effect = lower value; further: nearly all actives have a fitted effect of over 50% in size; further: potency means the concentration at half of the fitted maximal effect
In short: (§1)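 600 cells/well were plated with the nonlytic NanoLuc/prosubstrate reagent, pre-incubated 5 h, then given 23 nL of compound in DMSO. Incubation at 37 C for 40 h, with luminescence from viable-cell-reduced substrate read repeatedly from 0 h.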

[3] = qHTS RealTime-Glo MT Cell Viability Assay in HepG2 cells - 32 hour (AID 1224877); further: nearly all actives have a fitted effect of over 55% in size; further: potency means the concentration at half of the fitted maximal effect
In short: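 Cells + NanoLuc/prosubstrate dispensed (600 cells/well) → 5 h at 37 C/5% CO2 → compounds in DMSO transferred → 40 h incubation at 37 C, luminescence read at 0, 8, 16, 24, 32, 40 h.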

[4] = A CellTox Green Cytotoxicity Assay to monitor cytotoxicity in HepG2 cells - 40 hour (AID 1224879); further: nearly all actives have a fitted effect of over 40% in size; further: potency means the concentration at half of the fitted maximal effect
In short: (§2)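 HepG2 cells, 600/well, preincubated 5 h with CellTox Green dye, then exposed to Tox21 compounds in DMSO at 37 C for up to 40 h. Dead-cell DNA fluorescence read at the indicated time point.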

[5] = qHTS RealTime-Glo MT Cell Viability Assay in HEK293 cells - 0 hour (AID 1224880); further: top concentration of the series differs between compounds; nearly all actives have a fitted effect of over 45% in size
In short: as §1

[6] = A CellTox Green Cytotoxicity Assay to monitor cytotoxicity in HEK293 cells - 32 hour (AID 1224881); further: nearly all actives have a fitted effect of over 40% in size; further: potency means the concentration at half of the fitted maximal effect
In short: (§3)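 HEK293 cells, 600/well, were preincubated 5 hours and then exposed to compounds at 37 C for up to 40 hours. A cell-impermeant cyanine dye staining dead-cell DNA was read by fluorescence at 0, 8, 16, 24, 32 and 40 h time points.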

[7] = A CellTox Green Cytotoxicity Assay to monitor cytotoxicity in HepG2 cells - 0 hour (AID 1224882); further: nearly all actives have a fitted effect of over 35% in size
In short: as §2

[8] = A CellTox Green Cytotoxicity Assay to monitor cytotoxicity in HEK293 cells - 24 hour (AID 1224875); further: nearly all actives have a fitted effect of over 45% in size; further: potency means the concentration at half of the fitted maximal effect; on activity change: series mostly up to about 77 µM
In short: as §3

[9] = A CellTox Green Cytotoxicity Assay to monitor cytotoxicity in HepG2 cells - 16 hour (AID 1224876); further: nearly all actives have a fitted effect of over 45% in size; further: potency means the concentration at half of the fitted maximal effect
In short: as §2

[10] = A CellTox Green Cytotoxicity Assay to monitor cytotoxicity in HepG2 cells - 24 hour (AID 1224878); further: nearly all actives have a fitted effect of over 45% in size; further: potency means the concentration at half of the fitted maximal effect
In short: as §2

Compound: Cc1occc1SSc1ccoc1C
- Potency [1]: inactive
- max response [2]: -28.3%
- Potency [3]: inactive
- Potency [4]: 54.9 µM (active)
- Potency [5]: inactive
- Potency [6]: 54.9 µM (active)
- Potency [7]: inactive

Compound: C=CC(=O)OCCC#N
- Potency [1]: inactive
- Potency [8]: inactive
- Potency [9]: inactive
- Potency [3]: inactive
- Potency [10]: inactive
- Potency [4]: inactive
- Potency [5]: inactive
- Potency [6]: inactive
- Potency [7]: inactive

Compound: CCCN(CCc1cccs1)[C@H]1CCc2c(O)cccc2C1
- Potency [1]: inactive
- Potency [2]: 21.3 µM (active)
- Potency [3]: inactive
- Potency [4]: 23.9 µM (active)
- Potency [5]: inactive
- Potency [7]: inactive

Compound: CC1CCCCC1
- Potency [1]: inactive
- max response [2]: 5.61%
- Potency [9]: inactive
- Potency [3]: inactive
- Potency [5]: inactive
- Potency [6]: inactive
- Potency [7]: inactive

Compound: N[C@@H](CSSC[C@H](N)C(=O)O)C(=O)O
- viability change, negative = cytotoxic [1]: 3.56% [at 0.29 µM]
- max response [2]: 2.95%
- activity change, negative = cytotoxic [3]: -2.71% [at 0.29 µM]
- cytotoxicity increase [4]: 5.29% [at 0.29 µM]
- activity change, negative = cytotoxicity [5]: 18.3% [at 0.29 µM]
- cytotoxicity increase [6]: 2.69% [at 0.29 µM]

Compound: O=C(Oc1ccccc1)c1cccc(C(=O)Oc2ccccc2)c1
- Potency [1]: inactive
- max response [2]: 5.48%
- Potency [3]: inactive
- Potency [5]: inactive
- Potency [7]: inactive

Compound: COc1cc(C=C2CCC/C(=C\c3ccc(O)c(OC)c3)C2=O)ccc1O
- Potency [1]: inactive
- Potency [2]: 21.3 µM (active)
- Potency [3]: 23.9 µM (active)
- Potency [10]: 23.9 µM (active)
- Potency [6]: inactive
- Potency [7]: inactive

Compound: O=C[C@H](O)[C@H](O)[C@H](O)CO
- Potency [1]: inactive
- max response [2]: 0.822%
- Potency [3]: inactive
- Potency [4]: inactive
- Potency [5]: inactive
- Potency [6]: inactive
- Potency [7]: inactive

Compound: C=C/C=C/C=C/CCCCC
- viability change, negative = cytotoxic [1]: -19.2% [at 15.8 µM]
- max response [2]: -0.0339%
- activity change, negative = cytotoxic [3]: 7.06% [at 15.8 µM]
- cytotoxicity [10]: -3.54% [at 15.8 µM]
- activity change, negative = cytotoxicity [5]: 0.841% [at 15.8 µM]
- cytotoxicity increase [6]: 13.2% [at 15.8 µM]
- cytotoxicity [7]: -3.64% [at 15.8 µM]

Compound: CSc1c(Cl)c(Cl)c(Cl)c(Cl)c1Cl
- Potency [1]: inactive
- max response [2]: -20.6%
- Potency [9]: 48.7 µM (active)
- Potency [3]: inactive
- Potency [5]: inactive
- Potency [7]: inactive

Compound: Cc1ccc2ccc3cccc4ccc1c2c34
- Potency [1]: inactive
- Potency [8]: inactive
- Potency [9]: inactive
- Potency [3]: inactive
- Potency [10]: inactive
- Potency [4]: inactive
- Potency [5]: inactive
- Potency [6]: inactive
- Potency [7]: inactive

Compound: CCCC(CC)CCCCCCCN (stereo not drawn)
- Potency [1]: inactive
- Potency [2]: 56.3 µM (active)
- Potency [3]: inactive
- Potency [6]: 44.7 µM (active)
- Potency [7]: inactive

Compound: CC1CCCCN1CCCOC(=O)c1ccc(OC2CCCCC2)cc1 (stereo not drawn)
- Potency [1]: inactive
- Potency [2]: 21.3 µM (active)
- Potency [4]: 26.8 µM (active)
- Potency [5]: inactive
- Potency [7]: inactive

Compound: Cc1c(-c2ccc(O)cc2)n(Cc2ccc(OCCN3CCCCCC3)cc2)c2ccc(O)cc12
- Potency [1]: 23.9 µM (active)
- Potency [2]: 3.38 µM (active)
- Potency [9]: 23.9 µM (active)
- Potency [3]: 9.52 µM (active)
- Potency [5]: inactive
- Potency [6]: 19 µM (active)
- Potency [7]: inactive

Compound: Nc1cc(Cl)c([N+](=O)[O-])cc1O
- Potency [1]: inactive
- Potency [8]: inactive
- Potency [9]: inactive
- Potency [3]: inactive
- Potency [10]: inactive
- Potency [4]: inactive
- Potency [5]: inactive
- Potency [6]: inactive
- Potency [7]: inactive

Compound: Cc1cc(Nc2ccc(O)cc2)ccc1N
- Potency [1]: 43.5 µM (active)
- Potency [2]: 19.4 µM (active)
- Potency [9]: inactive
- Potency [10]: inactive
- Potency [6]: 43.5 µM (active)
- Potency [7]: inactive

Compound: CC1(C)COCN1
- Potency [1]: inactive
- max response [2]: -0.12%
- Potency [3]: inactive
- Potency [4]: inactive
- Potency [5]: inactive
- Potency [7]: inactive

Compound: CC(C)C(=O)OCc1ccccc1
- Potency [1]: inactive
- max response [2]: 18.1%
- Potency [3]: inactive
- Potency [7]: inactive

Compound: Cc1cncc(C)c1
- Potency [1]: inactive
- max response [2]: 0.584%
- Potency [9]: inactive
- Potency [3]: inactive
- Potency [5]: inactive
- Potency [7]: inactive

Compound: O=C(Nc1ccc(Cl)c(Cl)c1)c1cc(Cl)cc(Cl)c1O
- Potency [1]: inactive
- Potency [2]: 4.9 µM (active)
- Potency [9]: inactive
- Potency [10]: 9.77 µM (active)
- Potency [4]: 8.71 µM (active)
- Potency [5]: inactive
- Potency [7]: inactive

Compound: S=P(N1CC1)(N1CC1)N1CC1
- Potency [1]: inactive
- Potency [8]: inactive
- Potency [9]: inactive
- Potency [3]: inactive
- Potency [10]: inactive
- Potency [4]: inactive
- Potency [5]: inactive
- Potency [6]: inactive
- Potency [7]: inactive

Compound: CC1=C(/C=C/C(C)=C/C=C/C(C)=C\C=O)C(C)(C)CCC1
- Potency [1]: inactive
- Potency [2]: 46.4 µM (active)
- Potency [9]: inactive
- Potency [3]: inactive
- Potency [5]: inactive
- Potency [7]: inactive

Compound: Cc1oc(-c2ccccc2)nc1CCOc1ccc(C[C@H](Nc2ccccc2C(=O)c2ccccc2)C(=O)O)cc1
- Potency [1]: inactive
- max response [2]: 0.495%
- Potency [9]: inactive
- Potency [3]: inactive
- Potency [5]: inactive
- Potency [6]: inactive
- Potency [7]: inactive

Compound: NCCCC(O)(P(=O)(O)O)P(=O)(O)O
- Potency [1]: inactive
- max response [2]: 12.2%
- Potency [3]: inactive
- Potency [10]: inactive
- Potency [4]: inactive
- Potency [5]: inactive
- Potency [6]: inactive

Compound: COc1ccc2sc(C(=O)Nc3nnn[nH]3)c(OC(C)C)c2c1
- Potency [1]: inactive
- Potency [8]: inactive
- Potency [9]: inactive
- Potency [3]: inactive
- Potency [10]: inactive
- Potency [4]: inactive
- Potency [5]: inactive
- Potency [6]: inactive
- Potency [7]: inactive

Compound: CCCCCCC(C)OC(=O)COc1nc(F)c(Cl)c(N)c1Cl (stereo not drawn)
- Potency [1]: inactive
- max response [2]: -20.4%
- Potency [3]: inactive
- Potency [5]: inactive
- Potency [7]: inactive

Compound: CCCCCCCC/C=C\CCCCCCCC(=O)N(C)CC(=O)O
- Potency [1]: inactive
- Potency [8]: 34.7 µM (active)
- Potency [3]: inactive
- Potency [5]: inactive
- Potency [6]: 34.7 µM (active)
- Potency [7]: inactive

Compound: CCc1ccc(O)c(C(C)(C)C)c1
- max response [2]: -13.3%
- Potency [8]: 43.6 µM (active)
- Potency [9]: 43.6 µM (active)
- Potency [3]: inactive
- Potency [10]: 38.9 µM (active)
- Potency [4]: 38.9 µM (active)
- Potency [5]: inactive
- Potency [6]: 38.9 µM (active)
- Potency [7]: inactive

From PubChem BioAssay (Tox21)
